Measurements reported in PubChem BioAssay AID2685 (National Center for Advancing Translational Sciences (NCATS), 2010).
Screen size: about 320,000 compounds; about 2,100 (0.66%) were called active. Not shown: some 53% with an inconclusive outcome. The call rests on the fitted dose curve; in most records, active means well fitted inhibition curve with a large enough effect in the signal ratio, with a control signal flat (not every such curve was filed as active); inconclusive means small, poorly fitted or top-dose-only effect, or effect the other way, or a change in a side signal; inactive means flat fitted curve, though single readings scatter; the % refers to the signal ratio. For the sample, actives were picked, then their nearest neighbours and some compounds at random.

assay: qHTS Assay for Lipid Storage Modulators in Drosophila S3 Cells; conditions: BODIPY lipid droplet fluorescence, 18-24 h, cells fed with added oleic acid; cell number change: measured here: cell count max response; series mostly up to 46.1 µM; lipid storage change, negative = inhibition: at the top concentration;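 on cell number change: cells counted by Cell Tracker Red CMTPX staining in the red channel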; on lipid storage change, negative = inhibition: on the % scale 0 is the no-effect control and ±100 the full control effect
How it was run: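 Drosophila S3 cells got compounds at several concentrations plus oleic acid (400 uM solution). Laser-scanning cytometry with 488 nm excitation read lipid droplets at 500-530 nm and cells at 575-640 nm. Percent activity was relative to 20 uM Triacsin C.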
Potency means the concentration at half of the fitted maximal effect.

Structure (SMILES)	lipid storage change, negative = inhibition	cell number change	Potency	outcome
CC(=O)CCc1oc2ccc(C)cc2c1-c1ccccc1	20.7% (inactive)	1.81%	–	–
O=C(NN=C1C2CC3CC1CC(Cl)(C3)C2)c1ccccn1	8.32% (inactive)	10.9%	–	–
O=C1C(=O)N(CCN2CCOCC2)C(c2ccccn2)/C1=C(/O)c1ccc(Cl)cc1 (stereo not drawn)	4.03% (inactive)	8.56%	–	–
CC(=O)Nc1ccc(S(=O)(=O)N2CCN=C2SCc2cccnc2)cc1	-0.0501% (inactive)	-0.745%	–	–
Cn1c(=O)c(/C=C/c2ccc(F)cc2)nc2ccccc21	-6.81% (inactive)	-1.08%	–	–
Cc1ccc(/C=N/NC(=O)c2ccco2)s1	17.2% (inactive)	-9.87%	–	–
O=C(/C=C/c1ccc(F)cc1)N1CCN(c2ncccn2)CC1	-0.413% (inactive)	20.7%	–	–
COc1ccc(CC(NC(C)=O)C(=O)NC2CCN(C(=O)c3cccc(Cl)c3)CC2)cc1OC (stereo not drawn)	-3.02% (inactive)	-1.21%	–	–
COc1ccc(NC(C)c2ccccc2)cc1 (stereo not drawn)	-0.458% (inactive)	-5.31%	–	–
CCN(CC)c1ccc(/C=N/Nc2ccccc2)c(O)c1	6.59% (inactive)	-10.7%	–	–
c1ccc(NC(=NCc2ccco2)c2ccccc2)cc1	-0.489% (inactive)	0.492%	–	–
CN(C)S(=O)(=O)c1ccc(N2CCCC2)c(C(=O)Nc2ccc(C(N)=O)cc2)c1	16.1% (inactive)	–	–	–
CCOc1ccc(C2C(C(=O)c3cccs3)=C(O)C(=O)N2CCN2CCOCC2)cc1 (stereo not drawn)	-0.573% (inactive)	7.61%	–	–
Cc1cn(Cc2ccccc2)c(=O)[nH]c1=O	-2.22% (inactive)	-5.94%	–	–
CCOC(=O)C(C)(C)NS(=O)(=O)c1ccc(Cl)c([N+](=O)[O-])c1	–	-25%	20.6 µM (active)	–
Cn1c(C(=O)N2CCN(c3ccc(Cl)cc3)CC2)cc2c(=O)[nH]c3ccccc3c21	-2.56% (inactive)	18.3%	–	–
OCC(O)C(O)C(O)C(O)C1NCCS1 (stereo not drawn)	0.23% (inactive)	16.2%	–	–
CCOC(=O)N1CCN(CC(O)COc2ccccc2[N+](=O)[O-])CC1 (stereo not drawn)	–	10.6%	–	inactive
Cc1c2cnn(CC(=O)NCc3ccccn3)c(=O)c2c(C)n1Cc1ccccc1	6.37% (inactive)	-4.61%	–	–
COc1ccc(N2C(=O)C(CC(=O)Nc3ccccc3)N(CCc3ccc(OC)c(OC)c3)C2=O)cc1 (stereo not drawn)	0.805% (inactive)	0.202%	–	–
COc1ccc(NC(=O)CSc2nc3scc(C)c3c(=O)[nH]2)cc1	19.3% (inactive)	11.6%	–	–
Cc1ccc(-c2nc(CN3CCCCC3)cc(CN3CCCCC3)c2O)cc1	-0.754% (inactive)	4.96%	–	–
Cc1ccc(C(=O)N2CCN=C2SCc2ccc([N+](=O)[O-])cc2)cc1	15.5% (inactive)	4.98%	–	–
O=C(CSc1ccc([N+](=O)[O-])cn1)Nc1nccs1	–	2.83%	18.4 µM (active)	–

Structure (SMILES)	lipid storage change, negative = inhibition	cell number change	Potency	outcome
COc1cccc(NC(=O)[C@@H]2CCCN2C(=O)[C@@H]2Cc3ccccc3CN2C(=O)OC(C)(C)C)c1	–	-9.43%	–	inactive
Cc1ccc(-c2nn(CC(=O)NC(C)c3ccccc3)c(=O)c3ccccc23)cc1 (stereo not drawn)	–	–	–	inactive
CCOCCCn1c(SCC(=O)NC(C)(C)C)nc2ccccc2c1=O	29.5% (inactive)	-4.14%	–	–
CS(=O)(=NS(=O)(=O)c1ccc(Cl)cc1)c1ccccc1 (stereo not drawn)	4.24% (inactive)	5.26%	–	–
COc1cccc(/C=N/NC(=O)c2nc(-c3ccccc3)cc(-c3ccccc3)n2)c1O	5.35% (inactive)	-7.98%	–	–
O=C(CN1CCCCC1)N1N=C(c2cccs2)CC1c1cccs1 (stereo not drawn)	-0.409% (inactive)	18.5%	–	–
CCC(C)NC(=O)CC(NS(=O)(=O)c1ccc(NC(C)=O)cc1)C(C)C (stereo not drawn)	2.51% (inactive)	10.4%	–	–
O=C1CCCN1CCC12CC3CC(CC(C3)C1)C2	6.49% (inactive)	-8.85%	–	–
Cc1ccc(NS(=O)(=O)c2ccc(-c3ccc(=O)[nH]n3)o2)c(C)c1	-11.7% (inactive)	3.54%	–	–
COc1ccc(C2CC(C(F)(F)F)n3nc(C(=O)O)cc3N2)cc1OC (stereo not drawn)	-2.01% (inactive)	20.6%	–	–
O=C(O)c1ccccc1-n1cnnn1	-27.2% (inactive)	-10.9%	–	–
Cc1ccccc1-n1ncc2c1CC(C)(C)CC2NC(=O)CSc1ccncc1 (stereo not drawn)	–	-2.05%	0.461 µM (active)	–
O=[N+]([O-])c1cccc(/C=N/Nc2nc(NCc3ccccc3)nc(N3CCOCC3)n2)c1O	-7.86% (inactive)	0.539%	–	–
COc1ccccc1CN1CC(C(=O)NC2CCOCC2)CCC1=O (stereo not drawn)	–	0.697%	–	inactive
COC(=O)c1ccc(/C=C/C(=O)O)cc1	–	2.73%	–	inactive
CN1CCCC(OC(=O)c2cc(Cl)cc(Cl)c2)C1 (stereo not drawn)	–	-19.2%	–	inactive
COCCN(C(=O)CCC(=O)Nc1cc(C)on1)C(C(=O)NC1CCCC1)c1ccccc1C (stereo not drawn)	7.32% (inactive)	7.81%	–	–
CCOC(=O)C1CCCN(C(=O)c2ccc3nc(-c4ccc(OC)c(OC)c4)c(-c4ccc(OC)c(OC)c4)nc3c2)C1 (stereo not drawn)	–	-26.9%	4.11 µM (active)	–
Cc1ccc2cc(CN(Cc3ccco3)C(=S)NCC3CCCO3)c(=O)[nH]c2c1 (stereo not drawn)	7.64% (inactive)	3.25%	–	–
O=c1oc(-c2cccs2)nc2ccccc12	-17.8% (inactive)	0.728%	–	–
S=C1NCCOCCOCCOCCN1	–	-10.7%	–	inactive
CCOC(=O)Cc1csc(NC(=S)NC(=O)c2cc(OC)c(OC)c(OC)c2)n1	-6.87% (inactive)	-1.2%	–	–
COC(=O)CNC(=O)CSc1nc(N)cc(=O)[nH]1	-9.71% (inactive)	-9.53%	–	–
CC(=O)c1ccc(NC(=S)N2CCC(Cc3ccccc3)CC2)cc1	-2.69% (inactive)	-2.62%	–	–

Structure (SMILES)	lipid storage change, negative = inhibition	cell number change	Potency	outcome
COc1ccc(C(=O)NCCNc2nc3ccc(C)cc3cc2C#N)cc1OC	19.1% (inactive)	–	–	–
Cc1ccc(C)c(SCC(=O)NCc2ccco2)c1	4.45% (inactive)	-4.84%	–	–
COc1ccccc1NS(=O)(=O)c1ccc2oc(=S)[nH]c2c1	0.324% (inactive)	9.13%	–	–
CC(=O)NS(=O)(=O)c1ccc(NC(=O)c2cc(-c3ccc(C)cc3)nc3ccccc23)cc1	0.28% (inactive)	13.2%	–	–
CCCCCCCC(=O)NN1CCOCC1	-8.3% (inactive)	12.9%	–	–
COC(=O)C(C)N(c1ccc(C)cc1)S(=O)(=O)c1c(C)[nH]c(=O)[nH]c1=O (stereo not drawn)	–	6.83%	25.9 µM (active)	–
COc1cc2c(cc1OC)C1Cc3ccc(OC)c(OC)c3C[N+]1([O-])CC2 (stereo not drawn)	0.646% (inactive)	8.62%	–	–
CC1Cc2ccccc2N1C(=O)c1cc2cccnc2n(C)c1=O (stereo not drawn)	4.14% (inactive)	1.02%	–	–
Cc1cccc(C(=O)NC2CCCCCCC2)c1	6.47% (inactive)	5.98%	–	–
O=[N+]([O-])c1ccc(-c2ccc(/C=N/Nc3nc(NCc4ccccc4)nc(N4CCOCC4)n3)o2)cc1	–	14.1%	18.4 µM (active)	–
O=C(COC(=O)c1ccc([N+](=O)[O-])o1)Nc1nc2ccccc2s1	–	-3.3%	–	inactive
O=C1[C@H](O)[C@@H](O)C(=O)N1Cc1ccccc1	1.8% (inactive)	24.4%	–	–
Cc1ccc(S(=O)(=O)N/N=c2\oc3ccccc3cc2C(=O)Nc2cccc(C)c2)cc1	19.4% (inactive)	-24.3%	–	–
O=c1[nH]c2ccccc2nc1/C=C(\O)C(F)F	9.85% (inactive)	13.5%	–	–
COC(=O)c1sc2ncccc2c1OCc1ccccc1Cl	–	-10.8%	–	inactive
CCOC(=O)N=S(N)(=O)c1ccccc1 (stereo not drawn)	–	-1.15%	14.6 µM (active)	–
CN1CCN(C(=O)/C(=C\c2ccccc2)c2ccccc2)CC1	–	-17.9%	18.4 µM (active)	–
CC(C)COc1ccc(CSCCNC(=S)Nc2ccccc2)cc1	–	–	–	inactive
COc1ccccc1NS(=O)(=O)c1cc(NC(=O)CCNC(C)=O)ccc1C	6.34% (inactive)	9.21%	–	–
COc1ccc(CNC(=O)CN(C)S(=O)(=O)c2ccc(Cl)cc2)cc1	-32.9% (inactive)	-9.55%	–	–
Cc1ccnc(Sc2ncccc2[N+](=O)[O-])n1	–	-11.7%	29.1 µM (active)	–
CC(C(=O)N1CCCC1)N(c1ccccc1)S(C)(=O)=O (stereo not drawn)	18.2% (inactive)	-11.5%	–	–
COc1cccc2oc3cc(C#Cc4ccccn4)ccc3c(=O)c12	–	-23%	18.4 µM (active)	–
CC(=O)N1CCc2cc(Br)cc(S(=O)(=O)N3CCCCCC3)c21	1.88% (inactive)	-5.11%	–	–

Structure (SMILES)	lipid storage change, negative = inhibition	cell number change	Potency	outcome
O=C(COc1ccc(/C=N/NC(=O)c2ccccc2Br)cc1)Nc1ccccc1	–	-20.5%	18.4 µM (active)	–
COC(=O)N1[C@H](Cc2ccccc2)C=C[C@]1(C)C(=O)O	–	-7.24%	–	inactive
O=C(CN1CCN(CC(=O)Nc2ccccn2)CC1)Nc1ccccn1	–	1.87%	29.1 µM (active)	–
CCCN(C(=O)c1c(-c2ccccc2)noc1C)c1c(N)n(Cc2ccccc2)c(=O)[nH]c1=O	–	9.83%	1.84 µM (active)	–
O=C(CN1C(=O)/C(=C\c2cccs2)SC1=S)Nc1cccc(C(=O)O)c1	-1.3% (inactive)	24%	–	–
COc1ccc(CC(=O)Nc2nc(-c3ccc(F)c(F)c3)cs2)cc1OC	–	21%	6.51 µM (active)	–
CC1CCN(CCCCOc2ccccc2F)CC1	0.309% (inactive)	12.3%	–	–
O=C(CN1C(=O)NC2(CCc3ccccc32)C1=O)c1ccc(Br)s1 (stereo not drawn)	–	10.8%	4.11 µM (active)	–
CCOc1cc(/C=C(\C#N)c2nc3ccccc3[nH]2)ccc1OC(C)C(=O)O (stereo not drawn)	3.1% (inactive)	5.37%	–	–
CC(=O)Nc1ccc(S(=O)(=O)Nc2nnc(CC(C)(C)C)s2)cc1	-22.2% (inactive)	0.722%	–	–
C/C(CC(=O)NC12CC3CC(CC(C3)C1)C2)=N\NC(=O)c1cnccn1	-2.28% (inactive)	1.39%	–	–
O=C(O)CC(C(=O)Nc1ccc(F)cc1)C1CCCO1 (stereo not drawn)	-20.6% (inactive)	-13.3%	–	–
COc1cccc(NC(=O)c2oc3ccc(S(=O)(=O)N4CCOCC4)cc3c2C)c1	5.07% (inactive)	4.15%	–	–
CC1(c2ccccc2)CC(c2ccccc2)=Nc2ccccc2N1 (stereo not drawn)	2.96% (inactive)	1.92%	–	–
CC(C)(C)c1ccc(/C=C(\C#N)C(=O)Nc2ccccn2)cc1	20.5% (inactive)	9.55%	–	–
O=C(NC1CC1)c1cc(-c2ccccn2)nc2ccccc12	5.07% (inactive)	-1.09%	–	–
CCc1cc[n+](C2=C([O-])c3ccccc3C(=O)/C2=N\S(=O)(=O)c2cccs2)cc1	–	2.59%	1.84 µM (active)	–
C/C(=N\NC(=O)CCc1ccc(S(=O)(=O)N2CCOCC2)cc1)c1ccc(OC(F)F)cc1	–	-28.6%	11.6 µM (active)	–
Cc1cc(NC(=O)CSc2ccc(F)cc2)no1	-13.1% (inactive)	–	–	–
Cc1ccc(NC(NC(=O)c2cccs2)C(Cl)(Cl)Cl)cc1C (stereo not drawn)	-13% (inactive)	4.44%	–	–
O=C(Cn1cnc2c(cnn2-c2ccccc2)c1=O)Nc1cc(S(=O)(=O)N2CCOCC2)ccc1Cl	–	-7.78%	25.9 µM (active)	–
CS(=O)(=O)c1ccc(C(=O)NCc2ccc(F)cc2)cc1	1.05% (inactive)	23%	–	–
